Rv3671c protease: inhibitors of M. tuberculosis serine protease Rv3671c; inhibition, % at 5.96 µM; 320,000 compounds, 0.048% hits; in the data active = inhibition above about 38%;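 note: extracellular domain of Rv3671c used as enzyme; 0% = enzyme with DMSO and 100% = no enzyme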
UGM FP inh: inhibitors of M. tuberculosis UDP-galactopyranose mutase; P9WIQ1; purified UGM, fluorescence polarization probe displacement; inhibition, % at 10 µM; 320,000 compounds, 0.06% hits; in the data active = inhibition above about 10%, passing the limit was not always enough
Target sequence (P9WIQ1 whole entry, looked up): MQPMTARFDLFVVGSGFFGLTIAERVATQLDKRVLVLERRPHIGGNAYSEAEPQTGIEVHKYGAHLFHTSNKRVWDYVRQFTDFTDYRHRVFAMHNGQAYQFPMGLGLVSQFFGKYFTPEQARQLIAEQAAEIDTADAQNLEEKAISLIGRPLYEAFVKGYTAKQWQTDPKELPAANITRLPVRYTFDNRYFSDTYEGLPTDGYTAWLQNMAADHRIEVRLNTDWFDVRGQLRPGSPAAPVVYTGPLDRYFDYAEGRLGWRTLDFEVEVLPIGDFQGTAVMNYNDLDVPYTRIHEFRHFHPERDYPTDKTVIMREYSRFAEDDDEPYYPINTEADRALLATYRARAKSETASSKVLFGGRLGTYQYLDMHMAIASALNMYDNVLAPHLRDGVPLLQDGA
FBA Mtb inh: Mtb fructose-bisphosphate aldolase inhibition; purified M. tuberculosis FBA, fluorescence read-out; inhibition, % at 1 µM; 360,000 compounds, 2.3% hits; P9WQA3; in the data active = inhibition above about 27%;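 note: 0% = vehicle and 100% = reference inhibitor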
GDH-TPI inh: counter-screen for M. tuberculosis FBA inhibitors: GDH-TPI coupled enzymes; GDH-TPI coupled enzyme counterscreen, NADH absorbance; inhibition, % at 4.8 µM; 360,000 compounds, 1.2% hits; in the data active = inhibition above about 30%;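 note: 0% = DMSO wells and 100% = wells lacking the enzyme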
BH1578 lux ind: quorum light induction in luxS cqsA deficient V. cholerae | V. cholerae BH1578 lux reporter, luminescence, 6 h | 350,000 compounds, 0.16% hits | activation, % at 18.7 µM; in the data active = activation mostly above about 9.7%, no sharp cut-off
RecA splice inh: inhibitors of M. tuberculosis RecA intein splicing. P9WHJ3. cell-free RecA intein splicing, fluorescence. inhibition, % (concentration not given with the values). 290,000 compounds, 0.75% hits. AID 2221; in the data active = inhibition above about 30%;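 note: 0% = vehicle wells and 100% = reference inhibitor control wells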
Starred values were filed as active, the others as inactive; i = inactive; nt = no result given; + = active, no number. Shown are actives, neighbours in structure and some others; about 4.1% of the full set was active somewhere.

SMILES | Rv3671c protease | UGM FP inh | FBA Mtb inh | GDH-TPI inh | BH1578 lux ind | RecA splice inh
COc1ccc(/C=N/N=C2/NC(=O)C(c3ccccc3)S2)c(OC)c1 (centres undefined) | -0.1 | -0.2 | -4.2 | 31.5* | -3.1 | -2.1
COc1ccc(/C=C/C(=O)Nc2cc(S(=O)(=O)N3CCOCC3)ccc2OC)cc1 | -4.2 | 0.9 | -2.8 | 30.8* | 0.9 | nt
Cc1nc(N2CCOCC2)c2c(C)c(C(=O)Nc3ccc(F)cc3F)sc2n1 | -14.5 | -3.5 | 1.4 | 37.5* | i | -0.6
Nc1nc(N)c2c(ccc3nccc32)[nH]1 | 7.9 | -4.2 | 114.5* | 21.0 | -5.6 | 18.3
CCOc1ccc(-c2nnn(CC(=O)c3ccc4c(c3)OCCO4)n2)cc1 | -10.9 | 3.0 | -3.6 | 10.8 | -7.1 | -4.0
N#C/C(=C\Nc1ccccc1O)c1nc2ccccc2o1 | 4.5 | 3.1 | -1.0 | 32.6* | -0.4 | 3.8
O=C1c2ccccc2NC(c2ccc(O)cc2)N1/N=C/c1ccc(O)cc1 (centres undefined) | 0.2 | -2.9 | 2.8 | 31.6* | i | -3.6
CCOC(=O)C1CCCN(CC(=O)/C=C2/N(C)c3ccccc3C2(C)C)C1 (centres undefined) | -4.3 | 0.7 | 6.0 | 30.7* | i | -4.0
C/C(=N\NC(=O)c1ccc(C(=O)N/N=C(\C)c2ccco2)o1)c1ccco1 | -15.1 | 0.4 | 0.4 | 31.3* | -0.3 | -1.6
O=C1c2ccccc2C(=O)N1OS(=O)(=O)c1ccc(F)cc1 | -8.3 | 0.4 | 23.4 | 0.9 | -0.2 | -4.3
O=[N+]([O-])c1ccc2ncnc(N3CCN(Cc4ccc5c(c4)OCO5)CC3)c2c1 | 3.6 | 0.7 | -1.3 | 7.4 | i | 5.9
Cc1cccc(C2CC(c3ccccc3)=NN2c2ccc(S(N)(=O)=O)cc2)c1 (centres undefined) | nt | nt | + | 12.4 | -1.1 | nt
Cc1ccc(C(=O)N/C(=C\c2cccs2)c2nc3ccccc3[nH]2)cc1 | -9.0 | -0.4 | -0.1 | 43.5* | -0.2 | 1.5
COC(=O)C(C#N)(CCC(=O)c1ccccc1)CCC(=O)c1ccccc1 | nt | nt | 6.5 | nt | nt | nt
Cc1cc(=O)[nH]c(SCC(=O)NC2CCCc3ccccc32)n1 (centres undefined) | -3.5 | 0.9 | 2.9 | -1.4 | -0.4 | 0.7
CC(C)c1ccc(CN(C)C(=O)c2ccc(S(=O)(=O)NCc3ccco3)cc2)cc1 | 6.0 | nt | -2.9 | -0.3 | -0.6 | nt
COc1ccc(-c2cnnc(N/N=C/c3ccc(O)cc3)n2)cc1 | 0.5 | 0.3 | 0.9 | 33.8* | 1.3 | -4.8
O=C(O)COc1ccccc1/C=N/NC(=O)c1ccc(F)cc1 | -2.2 | 3.0 | -1.4 | 46.3* | -0.3 | -0.3
COc1ccc(N(C(=O)c2cnccn2)C(C(=O)NC2CCCCC2)c2ccc(Cl)cc2)cc1 (centres undefined) | -1.1 | 0.7 | 0.7 | 8.4 | 0.8 | 0.8
Cn1c(=O)c2c(nc(N/N=C/c3ccco3)n2C)n(C)c1=O | -5.0 | -0.5 | 1.3 | 56.1* | 0.3 | -1.8
CCOC(=O)/C(C#N)=C/N=c1ccc(C)cn1C | 0.8 | 2.7 | 1.9 | 39.3* | i | -3.6
COc1ccc(N(C(=O)COc2cccc(C)c2)S(=O)(=O)c2ccc(C)cc2)cc1 | 1.2 | 2.4 | 2.0 | -7.5 | -3.4 | 52.4*
Cc1oc2cc3oc(=O)c(CCC(=O)NC4CC4)c(C)c3cc2c1C | -6.5 | 0.0 | 9.5 | 10.8 | -0.4 | 1.6
O=C(c1ccccc1)c1cnc(Nc2ccccc2Cl)s1 | -3.5 | 3.3 | 0.8 | 30.8* | i | 6.7
COc1cc(C(=O)NC(=S)NNC(=O)c2ccc3c(c2)OCO3)cc(OC)c1OC | -0.9 | -0.9 | -0.3 | 32.4* | i | 1.1
SMILES | Rv3671c protease | UGM FP inh | FBA Mtb inh | GDH-TPI inh | BH1578 lux ind | RecA splice inh
Cn1c(O)c(N=NC(=O)CNC(=O)c2cccnc2)c2ccccc21 | -4.2 | 2.1 | 0.3 | 39.1* | -0.2 | -0.7
CCOc1cc2c(cc1O)C(=NO)CC1C2CCC2(C)C(O)CCC12 (centres undefined) | nt | nt | -1.1 | -2.3 | -0.8 | nt
O=C(Nc1cccn2nc(COCCO)nc12)C(c1ccccc1)c1ccccc1 | nt | nt | -0.2 | 7.1 | -1.4 | nt
CC1CCN(C(C(=O)O)c2ccccc2)CC1 (centres undefined) | -0.3 | 0.9 | -1.1 | -1.9 | i | -0.8
Cc1ccc(C(=O)N(CC(=O)NC2CCCC2)c2ccccc2C)s1 | -4.0 | -3.6 | 3.5 | -1.9 | i | 2.6
O=C(CN1C(=O)S/C(=C\c2ccccc2)C1=O)NCCCn1ccnc1 | -2.8 | -3.4 | -11.7 | 24.8 | i | -1.2
O=C(COC(=O)/C=C/c1cccc(Cl)c1)NC(=O)NCc1ccccc1 | 0.6 | -0.1 | 12.0 | -1.6 | i | nt
O=Cc1c(Cl)nc2ccccn12 | -9.8 | 0.0 | -5.5 | 7.4 | -0.2 | -5.0
N#C/C(=C\c1c(N2CCCCCC2)nc2ccccn2c1=O)C(=O)NCc1ccco1 | -4.9 | -3.2 | -2.0 | 3.4 | i | 1.6
Cc1cn([C@H]2C[C@H](O)[C@@H](CNCC3=Cc4cc(O)ccc4OC3)O2)c(=O)[nH]c1=O | nt | nt | -5.1 | 1.4 | -0.4 | nt
Cc1ccc(-n2[nH]c(C)c(/C=N/NC(=O)c3ccc([N+](=O)[O-])cc3)c2=O)c(C)c1 | 14.9 | 1.6 | -0.4 | 6.3 | -0.2 | 32.1*
Clc1cc2nc3ccccn3c2cc1Cl | -6.8 | 2.3 | 139.9* | 12.2 | -2.8 | -1.0
O=C(NCCOc1ccc(Cl)cc1)C1CC(=O)N(c2ccc3c(c2)OCCO3)C1 (centres undefined) | 0.3 | -0.1 | -1.4 | 4.2 | i | nt
O=C(NCc1cccnc1)c1cnc2sccn2c1=O | 0.2 | -5.6 | 21.2 | 41.3* | -0.2 | 3.3
CCC(=O)NC(c1cccs1)c1cc([N+](=O)[O-])c2cccnc2c1O (centres undefined) | 15.1 | -1.7 | -23.4 | 1.9 | 96.4* | 2.1
Cn1ccc(C(=O)N/N=C/c2cccnc2)n1 | -2.9 | 9.1 | -4.0 | -11.8 | i | nt
O=c1nccc(N/N=C/c2ccccc2O)[nH]1 | nt | -0.4 | 2.1 | 38.2* | i | -4.3
CCCc1nc2ccccc2c(=O)n1/N=C/c1ccc(O)cc1 | -9.6 | -1.0 | -2.4 | 35.0* | -0.4 | -3.1
O=C(COc1cc(F)ccc1[N+](=O)[O-])Nc1cc(S(=O)(=O)N2CCCC2)ccc1Cl | nt | nt | 1.4 | 6.3 | -2.8 | nt
CC(=O)c1ccc(Nc2nc(C(C)N)cs2)cc1 (centres undefined) | nt | nt | -5.4 | 31.2* | -0.4 | nt
CCOC(=O)CCc1c(C)c2ccc(O)cc2oc1=O | -8.0 | -1.6 | + | 0.6 | 1.7 | -28.7
COC(=O)Cc1[nH]n(-c2nc3ccccc3s2)c(=O)c1C(C)=O | 4.3 | -1.2 | 7.4 | -2.8 | + | -7.0
CC(C)Cn1c(-c2ccc(C#N)cc2)nc2c1c(=O)[nH]c(=O)n2CC(C)C | -0.5 | 0.2 | + | 9.7 | i | 0.4
c1coc(-c2ccc3nncn3c2)c1 | nt | nt | 0.8 | -9.3 | -0.5 | nt
COCCNC(=O)C1(C)CCCN(Cc2ccc(Cl)c(Cl)c2)C1 (centres undefined) | nt | nt | -2.3 | 5.3 | -0.8 | nt
Cc1nc(SCc2nc3c([N+](=O)[O-])cccc3[nH]2)c2oc3ccccc3c2n1 | 1.3 | -1.6 | 5.6 | 10.2 | i | nt
CCOc1ccc(/C=N/NC(=S)Nc2c(C)cccc2C)cc1 | -8.9 | -0.3 | 2.4 | 31.9* | i | 0.2
Cc1cc(=O)oc2c(CN3CCCCC3)c(O)c(Cl)cc12 | 0.4 | 2.8 | + | 1.9 | -0.1 | -116.5
